hNpr1 antagonist – human Npr1 receptor antagonism | HEK293 hNpr1 GloSensor cGMP, ANP-stimulated luminescence | Potency, µM (highest dose often 46.3 µM), most hits filed as inhibitors | 1.6% of 76,000 active | AID 1347048; calls by dose curve; further: nearly all actives have a fitted effect of over 60% in size
Target sequence (P16066 whole entry, looked up): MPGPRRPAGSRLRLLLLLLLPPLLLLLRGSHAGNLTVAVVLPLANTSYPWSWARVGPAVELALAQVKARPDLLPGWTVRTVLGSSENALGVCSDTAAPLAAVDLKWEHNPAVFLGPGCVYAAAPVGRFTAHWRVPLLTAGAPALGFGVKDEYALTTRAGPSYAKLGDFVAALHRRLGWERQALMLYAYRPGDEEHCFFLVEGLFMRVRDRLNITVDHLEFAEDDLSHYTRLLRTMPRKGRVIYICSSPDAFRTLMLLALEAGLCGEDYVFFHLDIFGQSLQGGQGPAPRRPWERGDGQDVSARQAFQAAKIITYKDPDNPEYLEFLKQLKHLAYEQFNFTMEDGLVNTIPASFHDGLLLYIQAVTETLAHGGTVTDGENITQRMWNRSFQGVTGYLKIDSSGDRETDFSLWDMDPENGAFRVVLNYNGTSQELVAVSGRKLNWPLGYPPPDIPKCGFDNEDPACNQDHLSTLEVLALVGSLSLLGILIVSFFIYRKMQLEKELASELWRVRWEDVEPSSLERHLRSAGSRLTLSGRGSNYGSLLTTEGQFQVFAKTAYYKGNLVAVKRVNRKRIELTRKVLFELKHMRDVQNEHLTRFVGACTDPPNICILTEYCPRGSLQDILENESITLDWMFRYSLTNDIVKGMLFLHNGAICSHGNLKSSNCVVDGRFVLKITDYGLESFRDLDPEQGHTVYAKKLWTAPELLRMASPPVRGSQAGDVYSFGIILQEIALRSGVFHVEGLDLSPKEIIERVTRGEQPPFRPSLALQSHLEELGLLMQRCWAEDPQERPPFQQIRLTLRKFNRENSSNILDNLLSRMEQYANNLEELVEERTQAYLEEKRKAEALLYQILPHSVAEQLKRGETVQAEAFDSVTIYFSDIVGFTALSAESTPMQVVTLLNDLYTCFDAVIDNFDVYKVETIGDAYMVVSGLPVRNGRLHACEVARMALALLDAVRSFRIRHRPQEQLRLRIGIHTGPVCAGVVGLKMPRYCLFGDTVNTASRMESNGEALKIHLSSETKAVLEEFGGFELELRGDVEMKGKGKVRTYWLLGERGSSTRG
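HEK293 cells stably expressing human Npr1 and cGMP GloSensor pGS-40F, loaded 2 h with 2% GloSensor reagent, given compound 30 min at room temperature. Luminescence read before and 20 min after 0.1 nM hNppA.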
FLuc inh – inhibitors of firefly (Photinus pyralis) luciferase | purified P. pyralis luciferase, luminescence, biochemical | Potency, µM (titrated, usually from 115 µM), actives largely listed as inhibitors | P08659 | 2.5% of 76,000 active; further: nearly all actives have a fitted effect of over 65% in size
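Luminescence read by CCD imager after adding enzyme (10nM final) to wells holding compound, titrated in qHTS. Substrates 10uM each D-luciferin and ATP; buffer 50mM Tris acetate pH 7.5, 10mM Mg acetate, Tween-20, BSA.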
NIH3T3 tox – kills NIH 3T3 cells; NIH 3T3 viability, CellTiter-Glo ATP luminescence, 48-72 h; Potency, µM (top dose mostly 96.7 µM), most hits filed as inhibitors; 4.3% of 94,000 active; further: nearly all actives have a fitted effect of over 55% in size
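Cytotoxicity was measured by CellTiter-Glo ATP luminescence after 48 or 72 h compound exposure at 37 °C. Mouse NIH 3T3 fibroblasts were seeded at 400 cells/well and dosed by 23 nL pin transfer.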
HEK cytotox – cytotoxic compounds in HEK 293 cells. HEK 293 viability, ATP luminescence (CellTiter-Glo), 48-72 h. Potency, µM (highest dose often 115 µM), usual class: inhibitors. 6.6% of 94,000 active. AID 1345083; further: nearly all actives have a fitted effect of over 60% in size
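ATP-coupled CellTiter-Glo luminescence served as viability read-out, recorded 10 min after reagent addition at room temperature. HEK 293 cells, 250 cells/well, had been incubated with pintool-transferred compound for 48 or 72 hr at 37 degree Celsius.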
Each line names hits and unclear results; the compound was inactive in the other large screens; ! = a repeat was not active. Rows were chosen to be rich in hits. Some 11% of all compounds tested hit in one or more screens of this group. Unless noted, the call rests on the fitted dose curve; in most records, active means well fitted curve in the direction sought with a large enough effect; inconclusive means small, poorly fitted or top-dose-only effect, or another doubt; inactive means no such curve, though single readings can be large; an effect the other way counts as inactive or inconclusive.

Cc1noc(C)c1C(=O)N1Cc2ccccc2CC2(CCN(CC3CCNCC3)CC2)C1	none (no result: hNpr1 antagonist, FLuc inh)
CCN1c2cc(C(=O)Nc3cccc(C)c3)ccc2C(=O)N2CCCCC21 (centres undefined)	NIH3T3 tox 35µM, HEK cytotox 32µM
O=C(c1ccc2cc[nH]c2c1)N1CCC(N2CC(OCC3CC3)C23CCOCC3)CC1 (centres undefined)	none
O=C(Nc1ccc(Cl)cc1)N1CCCC(C(=O)N2CCC(c3nc4ccncc4[nH]3)C2)C1 (centres undefined)	none (no result: hNpr1 antagonist, FLuc inh)
O[C@@H]1C[C@@H](c2nc(-c3ccc(F)cc3)no2)N(CC2CCCCC2)C1	FLuc inh inconclusive
Cc1nc2cccnc2n1CC1CCCN(S(=O)(=O)c2cccc(F)c2)C1 (centres undefined)	NIH3T3 tox inconclusive, HEK cytotox 35µM
Cc1cc(C)n(CCCNC(=O)c2cc(COc3ccc4sc(C)nc4c3)on2)n1	none
Cc1ccc(NC(=O)c2cn3cc(-c4ccc(F)cc4)sc3n2)cc1	none (no result: hNpr1 antagonist, FLuc inh)
CCN1C(=O)C2CC3(CCN(Cc4cccc(OC(F)(F)F)c4)CC3)CN2C1=O (centres undefined)	NIH3T3 tox inconclusive, HEK cytotox 40µM
CC(C)NC(=O)Cn1nc2c(cc1=O)CCCCC2	none
COc1cc2c(cc1-c1cccc(C(F)(F)F)c1)OCC(C)(C)CC2CO (centres undefined)	NIH3T3 tox 28µM, HEK cytotox 32µM (no result: hNpr1 antagonist, FLuc inh)
COc1cccc(C(O)c2nc(C(=O)Nc3nc(C)cs3)c(C)o2)c1 (centres undefined)	hNpr1 antagonist 18µM, FLuc inh inconclusive, NIH3T3 tox inconclusive, HEK cytotox inconclusive
O=C(NCc1ccccn1)C1Cn2cccc2C(=O)N1Cc1ccccc1 (centres undefined)	none
O=C(Cc1cccs1)Nc1ccc2c(N3CCCCC3)ncnc2c1	hNpr1 antagonist inconclusive, NIH3T3 tox inconclusive, HEK cytotox inconclusive
CCOc1ccc(C(=O)NC2CCN(c3cc(-c4ccc(OC)cc4)[nH]n3)CC2)cc1OCC	HEK cytotox inconclusive
O=C(COc1ccc(F)cc1)N1CC(Oc2ccc(-c3nc(-c4ccccc4)no3)cc2)C1	FLuc inh inconclusive, HEK cytotox inconclusive
COC(=O)[C@@H]1Cc2c([nH]c3ccccc23)[C@H]2C[C@H](NCCNC(C)=O)C[C@@H](c3ccccc3)N21	NIH3T3 tox inconclusive, HEK cytotox 89µM
O=C(c1ccc2oc(-c3ccncc3)nc2c1)N1CCOCC1	NIH3T3 tox inconclusive (no result: hNpr1 antagonist, FLuc inh)
CNC(=O)c1cc(C2CC2)nc2onc(C3CCN(C(=O)c4ccccc4C)C3)c12 (centres undefined)	none (no result: hNpr1 antagonist, FLuc inh)
Cc1ccc(C(=O)N2CCC3(CC2)CC(c2cccc(C(F)(F)F)c2)=NO3)cc1	NIH3T3 tox inconclusive, HEK cytotox 45µM!
Cc1cc(=O)n(CC(=O)Nc2ccc(C)c(F)c2)c(N(C)Cc2ccccc2)n1	hNpr1 antagonist inconclusive, NIH3T3 tox inconclusive, HEK cytotox inconclusive
Cn1nc(C(=O)N2CCCC(CN3CCCC3)CC2)c2ccccc21 (centres undefined)	none
COC(=O)c1cccc(NC(=S)N[C@@H]2C=C[C@@H](c3c(C)nn(-c4ccc(C(C)C)cc4)c3C)C2)c1	hNpr1 antagonist inconclusive, FLuc inh 13µM, NIH3T3 tox inconclusive, HEK cytotox inconclusive
O=C(C1CCCCc2nnc(-c3ccccc3)n21)N1CCCC1 (centres undefined)	none (no result: hNpr1 antagonist, FLuc inh)
COCCCn1c(=O)c(C(=O)N2CCN(C(=O)N(C)C)CC2)nc2cccnc21	none (no result: hNpr1 antagonist, FLuc inh)
CC1(C(=O)NCc2cccc(F)c2)COCc2cnc(Nc3ccccc3)nc21 (centres undefined)	NIH3T3 tox inconclusive, HEK cytotox 89.1µM
Cc1ccccc1S(=O)(=O)N1C[C@@H]2CCCN3CCC[C@@H]([C@H]23)[C@H]1CCCC(=O)NCC1CC1	HEK cytotox inconclusive
O=C(Cc1c[nH]c2ncc(-c3cccnc3)cc12)NCCc1ccccn1	NIH3T3 tox 100µM
Cc1nc2cccnc2n1CC1CCCN(S(=O)(=O)c2ccccc2F)C1 (centres undefined)	NIH3T3 tox inconclusive, HEK cytotox inconclusive
O=[S+]([O-])(NC1CCN(c2ccnc3ccnn23)CC1)c1cccc(C(F)(F)F)c1	NIH3T3 tox inconclusive, HEK cytotox 45µM (no result: hNpr1 antagonist, FLuc inh)
c1ccc(Nc2cc3c(cn2)CN(Cc2cnc[nH]2)CCN3)cc1	FLuc inh inconclusive, NIH3T3 tox inconclusive, HEK cytotox inconclusive
COc1ccccc1NC(=O)CC1CCCN(c2cnn(C)c(=O)c2)C1 (centres undefined)	none
COc1ccccc1CC(=O)Nc1ccc2c(N3CCCCC3)ncnc2c1	hNpr1 antagonist inconclusive, NIH3T3 tox inconclusive, HEK cytotox 25µM
Cc1ccc(NC2=N[C@H]3[C@@H](O)[C@H](O)C[C@H](C(=O)N(C)Cc4ccccc4)[C@H]3S2)cc1	FLuc inh 31.6µM
Clc1ccc(CNC[C@H]2Cn3c(-c4cccc(Cl)c4)cnc3CO2)cc1	hNpr1 antagonist inconclusive, NIH3T3 tox 44.7µM, HEK cytotox 63.1µM
Cc1nn(-c2ccccc2)c2c1C(C1CC1)N(C1CCN(C(=O)NC3CCCC3)C1)C2=O (centres undefined)	NIH3T3 tox inconclusive, HEK cytotox 44.7µM (no result: hNpr1 antagonist, FLuc inh)
CC(C)C[C@@H]1N[C@H](C(=O)NCc2ccccc2)Cc2cn(Cc3cccnc3)c3cccc1c23	NIH3T3 tox inconclusive, HEK cytotox 25µM
O=C(Nc1cc(-c2cccnc2)nn1-c1ccccc1)c1ccc(C(F)(F)F)cc1	NIH3T3 tox 32µM, HEK cytotox inconclusive (no result: hNpr1 antagonist, FLuc inh)
Cc1noc(C)c1-c1cc(-c2ccccc2C(F)(F)F)cn2cncc12	NIH3T3 tox inconclusive, HEK cytotox 71µM
CC(C)c1ccc(CC(=O)N2CCCc3ncc(C(=O)Nc4ccc5[nH]ccc5c4)cc32)cc1	NIH3T3 tox inconclusive, HEK cytotox 35µM
COc1ccc(C2Cn3cnc(C(=O)N4CCC(C(=O)Nc5ccc(F)c(C)c5)CC4)c3CO2)cc1 (centres undefined)	none
O=C(NCCc1ccc(F)cc1)C1CCCCN1Cc1ccc(-c2ccsc2)cc1 (centres undefined)	NIH3T3 tox 32µM, HEK cytotox 35µM (no result: hNpr1 antagonist, FLuc inh)
Oc1ccccc1CN1CCOC[C@H]1c1ncc(-c2ccccc2)[nH]1	NIH3T3 tox 100µM, HEK cytotox inconclusive
Cc1cn2nc(C(=O)N3CCCC3)cc2c(N(C)Cc2ccccc2)n1	NIH3T3 tox inconclusive, HEK cytotox inconclusive
CCCCN1CCN(C(=O)c2csc(N3CCN(c4cccc(Cl)c4)CC3)n2)CC1	NIH3T3 tox inconclusive, HEK cytotox 22µM
COc1ccccc1CNC(=O)[C@@H]1Cc2cn(C)c3cccc(c23)[C@H](CC(C)C)N1	NIH3T3 tox 50µM, HEK cytotox 45µM
O=C1c2cnc(-c3ccccc3)nc2OCCN1Cc1ccc(F)cc1F	HEK cytotox 112µM
Cc1ccc(-c2ccc(CN)cc2)c(C)c1	NIH3T3 tox 32µM, HEK cytotox 32µM (no result: hNpr1 antagonist, FLuc inh)
CCNc1cc(N2CCC(CCC(=O)NCCc3ccccn3)CC2)ncn1	none

From PubChem
